Among all 340,000 compounds or so, about 8,500 (2.5%) were called active.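 Rule for the calls: active = melting temperature shift of at least 10% of the positive control shift, at one fixed dose; inactive = the rest.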 Many of the other results were omitted from the sample, so actives are more common in it than they were.

The assay concerns Glutamate receptor ionotropic, NMDA 3A (GRIN3A) ligand-binding domain. The assay is described as follows: NR3A LBD thermal stabilization by compounds – biophysical, differential scanning fluorimetry, uHTS, primary screen (AID 1259313). The following applies: at 25 µM, stronger effect = higher value, 0% = protein alone, 100% = glycine-bound protein.
Take `Cc1cc([N+](=O)[O-])c(NC2CCCCC2)c([N+](=O)[O-])c1`: the Tm shift relative to glycine control was 1.28% (inactive).

For the compound `Cc1nn(Cc2ccccc2)c2c1C(c1ccccc1)C(C#N)=C(N)O2` (configuration not stated), the Tm shift relative to glycine control was 2.39% (inactive).

As to `Cc1ccc(NC(=O)CC2C(=O)N(Cc3ccccc3)C(=S)N2NC(=O)c2cccc(F)c2)c(C)c1` (configuration not stated), the Tm shift relative to glycine control was 19.1% (active).

Consider `COC(=O)C1=C(C)NC2=C(C(=O)c3ccccc32)C1c1ccc(-c2ccc(C(=O)O)cc2)o1` (configuration not stated), for which the Tm shift relative to glycine control was 30% (active).

As for `O=C(Nc1ccccc1Cl)/C(Cl)=C(\Cl)S(=O)c1ccccc1` (configuration not stated), the Tm shift relative to glycine control was 11.6% (active).

Turning to `CC(C)N1CCC(=NNc2ccc([N+](=O)[O-])cc2S(=O)(=O)N2CCOCC2)CC1`, the Tm shift relative to glycine control is 0.15% (inactive).

Take `CCOC(=O)Cc1ncccc1C(=O)Nc1ccc(OC)cc1`: the Tm shift relative to glycine control was -0.6% (inactive).

Regarding `CN(C)CCNc1ccc(-c2n[nH]c(=O)c3ccccc23)cc1[N+](=O)[O-]`, the Tm shift relative to glycine control was -4.51% (inactive).

In the case of `NS(=O)(=O)c1ccc2nc(NC(=O)C3=COCCO3)sc2c1`, the Tm shift relative to glycine control is -8.75% (inactive).

For the compound `CCOc1ccc(S(=O)(=O)Nc2nccs2)cc1`, the Tm shift relative to glycine control was -0.76% (inactive).

Consider `O=S(=O)(Nc1ccc2cn[nH]c2c1)c1ccccc1`, for which the Tm shift relative to glycine control was -1.96% (inactive).

In the case of `CCC(C)(C)NC(=O)CN(C(=O)CCC(=O)Nc1nccs1)c1ccc2c(c1)OCO2`, the Tm shift relative to glycine control was -1.69% (inactive).

As to `CC(=O)Nc1ccc(NC(=O)COc2ccc(S(=O)(=O)NC(C)c3ccccc3)cc2)cc1` (configuration not stated), the Tm shift relative to glycine control was 0.44% (inactive).

On to `COc1ccccc1N1CCN(c2ncnc3sc(C)c(-c4ccccc4)c23)CC1`, for which the Tm shift relative to glycine control was 1.26% (inactive).

As to `Clc1cccc(N=C2NN=C(c3ccc4c(c3)OCCO4)CS2)c1`, the Tm shift relative to glycine control is 12.7% (active).

As to `Cc1ccc(-c2c3c(=O)n(C)c(=O)n(C)c3cn2-n2cnnc2)cc1`, the Tm shift relative to glycine control was -0.82% (inactive).

As to `COc1ccccc1CNS(=O)(=O)c1ccc2c(c1)NC(=O)CS2`, the Tm shift relative to glycine control was 1.27% (inactive).

Turning to `Cc1ccc(-n2ncc(C(=O)NC3CC3)c2C2CCN(C(=O)OC(C)(C)C)CC2)c(C)c1`, the Tm shift relative to glycine control was 13.4% (active).

Turning to `COc1ccc(CNC(=O)C2CCN(S(=O)(=O)c3ccc(SC)cc3)CC2)cc1`, the Tm shift relative to glycine control was 1% (inactive).

Turning to `Cc1ccc2[nH]cc(CCNC(=O)c3ccc([N+](=O)[O-])cc3)c2c1`, the Tm shift relative to glycine control was 9.11% (inactive).

For `Nc1ccccc1/C=N\N=C/c1ccccc1N`, the Tm shift relative to glycine control was 10.2% (active).

In the case of `COc1ccc(S(=O)(=O)Nc2ccccc2C(=O)N2CCCC2)cc1C`, the Tm shift relative to glycine control is 2.36% (inactive).

Take `c1ccc(CN2CCC(N=C3NN=C(c4ccc5c(c4)OCCO5)CS3)CC2)cc1`: the Tm shift relative to glycine control is -2.04% (inactive).

In the case of `Cc1nnc(NC2=NCCCCC2)o1`, the Tm shift relative to glycine control is -2% (inactive).

Turning to `CN(CC(=O)Nc1ccccc1F)CC(=O)Nc1ccccc1Br`, the Tm shift relative to glycine control is -1.08% (inactive).

As for `COc1ccc(C)cc1N(C(=O)Cn1nnc(-c2ccc(C)o2)n1)C(C(=O)NC1CCCC1)c1ccncc1` (configuration not stated), the Tm shift relative to glycine control was 0.19% (inactive).

With `O=C(NC(Nc1nc2ccc([N+](=O)[O-])cc2s1)(C(F)(F)F)C(F)(F)F)c1ccccc1`, the Tm shift relative to glycine control is 6.26% (inactive).

For `CCCN(CC1COc2ccccc2O1)C(=S)Nc1ccc(C)cc1` (configuration not stated), the Tm shift relative to glycine control was -4.99% (inactive).

For the compound `O=C(C[n+]1ccc2c(c1)nnn2-c1ccccc1)c1ccc(Cl)cc1`, the Tm shift relative to glycine control is -2.3% (inactive).

Regarding `CCOC(=O)c1cccc(NC(=O)C2CCCN(S(=O)(=O)c3cnc[nH]3)C2)c1` (configuration not stated), the Tm shift relative to glycine control was -1.2% (inactive).

As for `COc1cc(CN(C)Cc2nc3cc(C(F)(F)F)ccc3c(=O)[nH]2)ccc1OC(F)F`, the Tm shift relative to glycine control was 0.52% (inactive).

`COc1cccc2c1C(=O)c1c(O)c3c(c(O)c1C2=O)CC(O)(C(C)=NNC(=O)c1ccc(Cl)c(Cl)c1)CC3OC1CC(N)C(O)C(C)O1` (configuration not stated): the Tm shift relative to glycine control was -18.1% (inactive).

Consider `CC(=O)c1cccc(NC(=S)N2CCN(S(C)(=O)=O)CC2)c1`, for which the Tm shift relative to glycine control was -1.28% (inactive).

For the compound `COc1ccc2[nH]cc(CCN3C(=O)c4ccc(C(=O)O)cc4C3=O)c2c1`, the Tm shift relative to glycine control is -2.98% (inactive).

For `COc1ccc(NC(=O)N2CCCC2C(=O)NCc2ccccc2Cl)cc1` (configuration not stated), the Tm shift relative to glycine control was -2.42% (inactive).

Regarding `COc1cc(CC(=O)NCc2cccs2)cc(OC)c1OC`, the Tm shift relative to glycine control was 2.82% (inactive).

Turning to `O=C(N/N=C/c1c(Cl)[nH]c2ccccc12)c1sc2ccccc2c1Cl`, the Tm shift relative to glycine control is 28.2% (active).

Take `NS(=O)(=O)c1cccc(NC(=O)CSc2nc3ccccc3n2-c2ccccc2)c1`: the Tm shift relative to glycine control is -3.25% (inactive).

For `Cc1ccc(C)c(N2CCN(C(=O)CCCCCn3c(=S)[nH]c4ccc(N5CCOCC5)cc4c3=O)CC2)c1`, the Tm shift relative to glycine control is -2.75% (inactive).

Turning to `CC1CCCN(C(=O)Cn2c(=O)oc3cc(S(=O)(=O)N4CCCCC4C)ccc32)C1` (configuration not stated), the Tm shift relative to glycine control was -0.87% (inactive).

Regarding `O=C(NCCS(=O)(=O)N1CCN(c2ccccc2F)CC1)c1ccc(Br)o1`, the Tm shift relative to glycine control was 121% (active).

On to `O=C1c2ccccc2C(O)N1Cc1ccccc1` (configuration not stated), for which the Tm shift relative to glycine control is 0.38% (inactive).

With `O=C(CCCCCn1c(=S)[nH]c2cc3c(cc2c1=O)OCO3)N1CCN(c2ccc(F)cc2)CC1`, the Tm shift relative to glycine control was 11.6% (active).

As to `O=C(CCN1C(=O)c2ccccc2C1=O)NNC(=O)c1ccc(Cl)cc1Cl`, the Tm shift relative to glycine control was -1.46% (inactive).

`CC1=C(C(=O)Nc2ccccc2)C(c2cccs2)C(C#N)=C(SCC#N)N1` (configuration not stated): the Tm shift relative to glycine control is -11.3% (inactive).

Consider `O=C(CNS(=O)(=O)c1cccc(C(F)(F)F)c1)Nc1ccccc1F`, for which the Tm shift relative to glycine control was -1.13% (inactive).

Turning to `Cc1nc2ccc(NC(=S)N3CCC(C)CC3)cc2nc1C`, the Tm shift relative to glycine control is -0.26% (inactive).

The values above are taken from PubChem BioAssay AID1259313 (Sanford-Burnham Center for Chemical Genomics, 2017).
